In ChEMBL document CHEMBL1961873, “Compounds: GSK PKIS; Assays: Nanosyn kinase panel” (2012):

Tests used:
[1] = molecular target: 5'-AMP-activated protein kinase catalytic subunit alpha-2 (Homo sapiens) (UniProt P54646); conditions: at 1 µM
[2] = molecular target: T1, NUAK family SNF1-like kinase 1 (Homo sapiens) (UniProt O60285); conditions: at 0.1 µM
T1 sequence (whole entry): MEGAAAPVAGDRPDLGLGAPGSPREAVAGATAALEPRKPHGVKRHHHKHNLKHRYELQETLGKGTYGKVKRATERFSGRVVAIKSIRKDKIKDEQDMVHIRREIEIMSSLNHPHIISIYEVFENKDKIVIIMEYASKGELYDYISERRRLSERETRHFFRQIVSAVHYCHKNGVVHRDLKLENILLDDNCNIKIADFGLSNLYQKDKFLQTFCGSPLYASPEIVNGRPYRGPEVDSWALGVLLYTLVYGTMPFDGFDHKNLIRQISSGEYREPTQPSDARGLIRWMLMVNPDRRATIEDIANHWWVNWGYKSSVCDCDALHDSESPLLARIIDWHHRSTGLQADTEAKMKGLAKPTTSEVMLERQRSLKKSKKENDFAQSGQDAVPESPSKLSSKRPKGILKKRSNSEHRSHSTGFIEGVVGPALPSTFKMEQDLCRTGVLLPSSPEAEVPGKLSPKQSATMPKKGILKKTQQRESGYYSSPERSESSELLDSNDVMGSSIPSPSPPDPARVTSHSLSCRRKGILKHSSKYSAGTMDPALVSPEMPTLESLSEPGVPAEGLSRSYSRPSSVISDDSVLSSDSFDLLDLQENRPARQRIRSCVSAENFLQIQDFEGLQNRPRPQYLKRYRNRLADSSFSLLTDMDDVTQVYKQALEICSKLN

[3] = molecular target: T1, NUAK family SNF1-like kinase 1 (Homo sapiens); conditions: at 1 µM
[4] = molecular target: T2, Serine/threonine-protein kinase BRSK1 (Homo sapiens) (UniProt Q8TDC3); conditions: at 0.1 µM
T2 sequence (whole entry): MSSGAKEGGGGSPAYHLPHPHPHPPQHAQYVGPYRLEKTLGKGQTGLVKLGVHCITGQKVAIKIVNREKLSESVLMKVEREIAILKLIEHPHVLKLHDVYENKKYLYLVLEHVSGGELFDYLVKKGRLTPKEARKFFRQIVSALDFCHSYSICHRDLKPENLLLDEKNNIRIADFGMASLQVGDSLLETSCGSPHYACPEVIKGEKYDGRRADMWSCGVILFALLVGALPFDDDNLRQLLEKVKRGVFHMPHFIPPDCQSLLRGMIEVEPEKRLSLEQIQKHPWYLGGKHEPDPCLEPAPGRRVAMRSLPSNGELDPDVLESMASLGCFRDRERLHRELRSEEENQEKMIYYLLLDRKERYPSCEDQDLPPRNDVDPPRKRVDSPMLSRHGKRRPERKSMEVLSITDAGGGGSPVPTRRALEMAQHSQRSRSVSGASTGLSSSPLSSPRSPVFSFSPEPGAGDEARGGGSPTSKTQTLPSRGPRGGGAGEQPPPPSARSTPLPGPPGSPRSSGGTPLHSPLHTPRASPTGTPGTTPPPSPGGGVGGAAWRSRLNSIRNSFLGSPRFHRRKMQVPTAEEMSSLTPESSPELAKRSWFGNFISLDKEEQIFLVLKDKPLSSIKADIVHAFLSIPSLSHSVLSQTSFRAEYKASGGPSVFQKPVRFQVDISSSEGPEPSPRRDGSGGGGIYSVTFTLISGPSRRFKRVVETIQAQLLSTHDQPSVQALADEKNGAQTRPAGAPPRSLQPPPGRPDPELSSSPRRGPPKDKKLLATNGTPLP

[5] = molecular target: T2, Serine/threonine-protein kinase BRSK1 (Homo sapiens); conditions: at 1 µM
[6] = molecular target: T3, Serine/threonine-protein kinase BRSK2 (Homo sapiens) (UniProt Q8IWQ3); conditions: at 0.1 µM
T3 sequence (whole entry): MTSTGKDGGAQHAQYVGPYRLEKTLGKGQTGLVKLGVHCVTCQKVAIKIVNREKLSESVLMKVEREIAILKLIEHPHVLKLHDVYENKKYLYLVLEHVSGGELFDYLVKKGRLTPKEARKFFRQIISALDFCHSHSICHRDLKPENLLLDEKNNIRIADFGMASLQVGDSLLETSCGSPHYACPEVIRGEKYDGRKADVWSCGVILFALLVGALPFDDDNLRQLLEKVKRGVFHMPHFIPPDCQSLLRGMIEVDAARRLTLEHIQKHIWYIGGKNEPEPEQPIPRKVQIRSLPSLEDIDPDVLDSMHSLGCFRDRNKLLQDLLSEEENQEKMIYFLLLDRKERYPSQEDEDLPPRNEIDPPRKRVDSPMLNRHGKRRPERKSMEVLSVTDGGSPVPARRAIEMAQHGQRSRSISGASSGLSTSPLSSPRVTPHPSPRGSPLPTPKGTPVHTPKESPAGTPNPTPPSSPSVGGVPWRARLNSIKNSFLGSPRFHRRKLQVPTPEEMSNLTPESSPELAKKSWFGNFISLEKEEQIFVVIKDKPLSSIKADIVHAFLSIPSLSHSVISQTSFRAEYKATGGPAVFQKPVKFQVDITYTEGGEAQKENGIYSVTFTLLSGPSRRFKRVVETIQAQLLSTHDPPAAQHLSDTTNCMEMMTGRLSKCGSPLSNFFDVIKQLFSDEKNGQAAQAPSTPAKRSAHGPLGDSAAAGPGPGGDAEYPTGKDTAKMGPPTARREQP

[7] = molecular target: T3, Serine/threonine-protein kinase BRSK2 (Homo sapiens); conditions: at 1 µM
[8] = molecular target: Calcium/calmodulin-dependent protein kinase type 1D (Homo sapiens) (UniProt Q8IU85); conditions: at 0.1 µM
[9] = molecular target: Calcium/calmodulin-dependent protein kinase type 1D (Homo sapiens) (UniProt Q8IU85); conditions: at 1 µM
[10] = molecular target: Calcium/calmodulin-dependent protein kinase type II subunit alpha (Homo sapiens) (UniProt Q9UQM7); conditions: at 0.1 µM
[11] = molecular target: Calcium/calmodulin-dependent protein kinase type II subunit alpha (Homo sapiens) (UniProt Q9UQM7); conditions: at 1 µM
[12] = molecular target: Calcium/calmodulin-dependent protein kinase type II subunit delta (Homo sapiens) (UniProt Q13557); conditions: at 0.1 µM
[13] = molecular target: Calcium/calmodulin-dependent protein kinase type II subunit delta (Homo sapiens) (UniProt Q13557); conditions: at 1 µM
[14] = molecular target: T4, Calcium/calmodulin-dependent protein kinase type IV (Homo sapiens) (UniProt Q16566); conditions: at 0.1 µM
T4 sequence (whole entry): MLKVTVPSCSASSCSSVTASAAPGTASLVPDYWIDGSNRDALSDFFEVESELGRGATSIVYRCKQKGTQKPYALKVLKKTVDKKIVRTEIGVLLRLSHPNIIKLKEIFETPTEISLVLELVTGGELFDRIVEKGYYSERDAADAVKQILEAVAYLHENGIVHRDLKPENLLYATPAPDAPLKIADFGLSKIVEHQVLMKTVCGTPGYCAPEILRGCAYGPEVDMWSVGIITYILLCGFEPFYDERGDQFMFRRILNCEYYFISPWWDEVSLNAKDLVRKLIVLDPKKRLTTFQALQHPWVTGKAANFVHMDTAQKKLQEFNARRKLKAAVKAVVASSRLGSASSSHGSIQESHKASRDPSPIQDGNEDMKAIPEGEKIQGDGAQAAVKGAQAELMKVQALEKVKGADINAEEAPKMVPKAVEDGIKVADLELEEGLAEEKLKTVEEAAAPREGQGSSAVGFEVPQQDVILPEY

[15] = molecular target: T4, Calcium/calmodulin-dependent protein kinase type IV (Homo sapiens); conditions: at 1 µM
[16] = molecular target: T5, Serine/threonine-protein kinase Chk1 (Homo sapiens) (UniProt O14757); conditions: at 0.1 µM
T5 sequence (whole entry): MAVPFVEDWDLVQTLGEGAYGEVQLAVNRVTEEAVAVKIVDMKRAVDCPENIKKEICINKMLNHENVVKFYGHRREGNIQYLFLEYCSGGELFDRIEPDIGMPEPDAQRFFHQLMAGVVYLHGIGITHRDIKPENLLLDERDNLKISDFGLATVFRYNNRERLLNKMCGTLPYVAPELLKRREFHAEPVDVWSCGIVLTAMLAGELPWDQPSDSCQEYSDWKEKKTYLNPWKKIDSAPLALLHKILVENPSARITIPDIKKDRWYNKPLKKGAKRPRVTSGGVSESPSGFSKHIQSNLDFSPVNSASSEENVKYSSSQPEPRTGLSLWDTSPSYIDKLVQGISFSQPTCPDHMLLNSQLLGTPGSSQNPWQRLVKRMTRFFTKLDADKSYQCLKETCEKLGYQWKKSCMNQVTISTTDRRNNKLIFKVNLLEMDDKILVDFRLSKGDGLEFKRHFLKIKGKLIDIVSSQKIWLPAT

[17] = molecular target: T5, Serine/threonine-protein kinase Chk1 (Homo sapiens); conditions: at 1 µM
[18] = molecular target: Serine/threonine-protein kinase Chk2 (Homo sapiens) (UniProt O96017); conditions: at 0.1 µM
[19] = molecular target: Serine/threonine-protein kinase Chk2 (Homo sapiens) (UniProt O96017); conditions: at 1 µM
[20] = molecular target: Death-associated protein kinase 1 (Homo sapiens) (UniProt P53355); conditions: at 0.1 µM;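 note: reported figure is the mean inhibition of DAPK1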
Sequence of Death-associated protein kinase 1 (Homo sapiens) (P53355 whole entry, looked up): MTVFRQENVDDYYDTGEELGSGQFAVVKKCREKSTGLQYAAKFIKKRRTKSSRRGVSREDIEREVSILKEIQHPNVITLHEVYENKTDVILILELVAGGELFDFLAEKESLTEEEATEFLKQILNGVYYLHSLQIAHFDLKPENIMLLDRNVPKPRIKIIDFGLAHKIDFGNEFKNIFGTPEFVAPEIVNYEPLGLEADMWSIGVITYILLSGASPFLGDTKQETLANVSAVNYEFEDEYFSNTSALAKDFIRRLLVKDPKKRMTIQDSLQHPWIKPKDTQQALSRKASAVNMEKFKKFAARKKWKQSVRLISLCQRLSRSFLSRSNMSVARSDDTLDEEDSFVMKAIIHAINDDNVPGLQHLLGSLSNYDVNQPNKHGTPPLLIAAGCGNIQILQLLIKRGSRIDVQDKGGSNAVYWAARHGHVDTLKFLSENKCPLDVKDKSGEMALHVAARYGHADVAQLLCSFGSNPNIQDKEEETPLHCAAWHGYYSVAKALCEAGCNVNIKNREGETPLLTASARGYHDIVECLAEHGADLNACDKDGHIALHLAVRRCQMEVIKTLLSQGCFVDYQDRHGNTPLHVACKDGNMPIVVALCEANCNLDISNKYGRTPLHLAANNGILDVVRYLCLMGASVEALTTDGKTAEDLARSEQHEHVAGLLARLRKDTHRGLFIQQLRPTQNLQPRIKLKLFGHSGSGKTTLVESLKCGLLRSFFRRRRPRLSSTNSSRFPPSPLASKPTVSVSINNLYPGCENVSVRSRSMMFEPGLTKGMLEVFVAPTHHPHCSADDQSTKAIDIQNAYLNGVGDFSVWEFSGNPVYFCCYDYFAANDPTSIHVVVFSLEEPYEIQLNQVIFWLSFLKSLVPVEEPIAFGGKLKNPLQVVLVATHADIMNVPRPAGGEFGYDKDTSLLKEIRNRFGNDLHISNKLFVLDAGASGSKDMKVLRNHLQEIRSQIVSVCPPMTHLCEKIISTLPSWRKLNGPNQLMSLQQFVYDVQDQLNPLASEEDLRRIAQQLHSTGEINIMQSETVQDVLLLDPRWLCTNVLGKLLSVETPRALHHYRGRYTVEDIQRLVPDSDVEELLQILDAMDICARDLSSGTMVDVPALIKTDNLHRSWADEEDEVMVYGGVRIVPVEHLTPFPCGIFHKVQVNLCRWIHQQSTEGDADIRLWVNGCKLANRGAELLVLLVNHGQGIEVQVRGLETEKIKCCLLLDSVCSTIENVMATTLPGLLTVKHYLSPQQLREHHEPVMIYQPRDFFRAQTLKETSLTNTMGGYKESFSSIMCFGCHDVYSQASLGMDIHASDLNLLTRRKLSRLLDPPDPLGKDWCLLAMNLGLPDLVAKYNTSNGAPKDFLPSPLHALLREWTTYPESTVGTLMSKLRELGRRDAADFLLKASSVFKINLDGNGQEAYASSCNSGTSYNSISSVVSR

Sequence of Calcium/calmodulin-dependent protein kinase type II subunit alpha (Homo sapiens) (Q9UQM7 whole entry): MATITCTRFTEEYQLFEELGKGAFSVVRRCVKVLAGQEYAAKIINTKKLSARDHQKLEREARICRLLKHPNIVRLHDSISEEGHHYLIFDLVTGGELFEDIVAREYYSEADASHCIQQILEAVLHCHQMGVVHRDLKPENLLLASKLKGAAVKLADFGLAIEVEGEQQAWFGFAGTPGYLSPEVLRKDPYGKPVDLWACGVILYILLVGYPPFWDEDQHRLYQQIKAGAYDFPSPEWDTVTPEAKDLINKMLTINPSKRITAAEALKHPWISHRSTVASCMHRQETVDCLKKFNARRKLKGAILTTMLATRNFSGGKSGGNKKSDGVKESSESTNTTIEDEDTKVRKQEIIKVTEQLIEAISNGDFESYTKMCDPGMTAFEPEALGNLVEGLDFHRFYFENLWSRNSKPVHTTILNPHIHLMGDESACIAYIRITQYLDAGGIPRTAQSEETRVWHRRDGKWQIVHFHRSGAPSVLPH
Sequence of 5'-AMP-activated protein kinase catalytic subunit alpha-2 (Homo sapiens) (P54646 whole entry, looked up): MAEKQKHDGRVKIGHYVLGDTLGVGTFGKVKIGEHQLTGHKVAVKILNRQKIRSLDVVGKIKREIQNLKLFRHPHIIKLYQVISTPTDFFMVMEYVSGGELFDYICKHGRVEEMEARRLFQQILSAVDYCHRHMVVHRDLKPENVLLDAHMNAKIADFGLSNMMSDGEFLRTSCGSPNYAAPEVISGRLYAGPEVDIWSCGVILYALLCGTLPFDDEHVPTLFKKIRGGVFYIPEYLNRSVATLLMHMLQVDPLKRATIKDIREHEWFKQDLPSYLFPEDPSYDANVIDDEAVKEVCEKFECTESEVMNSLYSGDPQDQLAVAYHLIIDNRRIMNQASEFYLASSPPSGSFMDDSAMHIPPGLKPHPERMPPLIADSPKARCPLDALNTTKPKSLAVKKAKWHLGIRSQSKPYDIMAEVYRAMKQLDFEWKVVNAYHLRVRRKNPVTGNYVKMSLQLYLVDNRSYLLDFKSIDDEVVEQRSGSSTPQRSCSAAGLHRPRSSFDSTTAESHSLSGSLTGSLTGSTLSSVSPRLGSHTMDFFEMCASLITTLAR
Sequence of Calcium/calmodulin-dependent protein kinase type II subunit delta (Homo sapiens) (Q13557 whole entry): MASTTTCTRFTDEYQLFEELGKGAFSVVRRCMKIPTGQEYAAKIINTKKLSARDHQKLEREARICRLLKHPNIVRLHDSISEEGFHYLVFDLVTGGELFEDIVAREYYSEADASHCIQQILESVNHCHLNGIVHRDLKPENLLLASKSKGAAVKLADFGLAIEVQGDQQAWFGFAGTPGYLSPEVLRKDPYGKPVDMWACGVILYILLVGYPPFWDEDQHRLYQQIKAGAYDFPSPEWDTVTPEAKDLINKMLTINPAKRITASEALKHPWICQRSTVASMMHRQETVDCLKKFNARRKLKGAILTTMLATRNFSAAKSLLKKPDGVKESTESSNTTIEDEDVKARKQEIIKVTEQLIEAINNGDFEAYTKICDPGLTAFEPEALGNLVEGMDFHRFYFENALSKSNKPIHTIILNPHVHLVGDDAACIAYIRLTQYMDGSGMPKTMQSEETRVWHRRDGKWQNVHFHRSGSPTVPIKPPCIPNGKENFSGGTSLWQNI
Sequence of Calcium/calmodulin-dependent protein kinase type 1D (Homo sapiens) (Q8IU85 whole entry, looked up): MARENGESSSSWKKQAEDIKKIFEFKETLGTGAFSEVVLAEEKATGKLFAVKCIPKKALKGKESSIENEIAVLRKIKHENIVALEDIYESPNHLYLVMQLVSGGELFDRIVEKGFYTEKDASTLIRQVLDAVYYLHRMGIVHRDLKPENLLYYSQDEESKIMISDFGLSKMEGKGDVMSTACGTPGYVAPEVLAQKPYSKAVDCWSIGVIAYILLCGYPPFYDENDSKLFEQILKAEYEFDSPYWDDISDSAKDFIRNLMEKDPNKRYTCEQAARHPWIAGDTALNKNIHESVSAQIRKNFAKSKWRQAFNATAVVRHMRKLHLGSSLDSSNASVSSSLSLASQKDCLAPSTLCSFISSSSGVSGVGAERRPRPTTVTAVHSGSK
Sequence of Serine/threonine-protein kinase Chk2 (Homo sapiens) (O96017 whole entry): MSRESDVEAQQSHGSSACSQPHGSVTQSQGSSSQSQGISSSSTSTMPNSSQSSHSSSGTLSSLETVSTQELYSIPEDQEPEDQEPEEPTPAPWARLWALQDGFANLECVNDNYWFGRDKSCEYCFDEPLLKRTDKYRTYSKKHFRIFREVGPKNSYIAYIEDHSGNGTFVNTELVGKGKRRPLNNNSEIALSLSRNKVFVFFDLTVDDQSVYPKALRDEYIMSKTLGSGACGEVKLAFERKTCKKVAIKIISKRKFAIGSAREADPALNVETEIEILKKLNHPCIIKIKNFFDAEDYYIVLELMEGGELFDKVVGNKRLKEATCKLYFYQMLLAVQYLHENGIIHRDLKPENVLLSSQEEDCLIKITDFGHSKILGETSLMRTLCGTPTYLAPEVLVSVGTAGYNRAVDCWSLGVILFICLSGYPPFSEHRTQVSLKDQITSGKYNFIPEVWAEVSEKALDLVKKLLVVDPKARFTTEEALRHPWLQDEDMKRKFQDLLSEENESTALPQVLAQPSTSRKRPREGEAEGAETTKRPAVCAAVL

Compound | inhibition [1] [%] | inhibition [2] [%] | inhibition [3] [%] | inhibition [4] [%] | inhibition [5] [%] | inhibition [6] [%] | inhibition [7] [%] | inhibition [8] [%] | inhibition [9] [%] | inhibition [10] [%] | inhibition [11] [%] | inhibition [12] [%] | inhibition [13] [%] | inhibition [14] [%] | inhibition [15] [%] | inhibition [16] [%] | inhibition [17] [%] | inhibition [18] [%] | inhibition [19] [%] | inhibition [20] [%]
CN(C)CCCn1c(-c2nonc2N)nc2cnccc21 | 5.42 | 3.04 | -0.59 | 1.23 | 0.57 | 0.27 | 1.19 | 0.27 | -0.73 | 2.81 | 3.18 | 3.33 | 4.12 | -0.84 | 15.5 | 5.63 | 4.94 | 2.39 | 3.79 | 4.9
CN(C)c1cc2c(Nc3ccc4c(cnn4Cc4ccccc4)c3)ncnc2cn1 | 2.49 | 1.17 | 3.46 | 2.42 | 7.54 | 2.27 | 9.3 | -0.24 | 0.88 | 2.88 | 2.41 | 2.28 | 2.7 | 1.84 | 0.37 | 2.49 | 5.16 | 3.91 | 17.9 | 2.91
Cc1ccc(O)cc1Nc1ccnc2ccc(S(C)(=O)=O)cc12 | 3.93 | 2 | 4.91 | 0.5 | 1.8 | 2.1 | 5.1 | -0.51 | 0.98 | 2.94 | 6.06 | 3.19 | 3.36 | -1.1 | -1.84 | 8.75 | 9.21 | 8.1 | 15.1 | 12.2
CCS(=O)(=O)c1ccc(OC)c(Nc2nccc(N(C)c3ccc4c(C)n[nH]c4c3)n2)c1 | 3.91 | -0.8 | -2.26 | 0.17 | 4.69 | 3.82 | 4.12 | 3.64 | 0.51 | 2.57 | -0.61 | 3.29 | 6.46 | -1.76 | -2.8 | 4.57 | 2.19 | 3.81 | 8.77 | 7.35
CN(c1ccc(NC(=O)Nc2ccc(OC(F)(F)F)cc2)cc1)c1ccnc(Nc2cccc(S(N)(=O)=O)c2)n1 | 2.41 | -0.52 | 10.1 | 1.53 | 5.53 | 1.94 | 1.96 | -0.31 | 0.2 | 3.05 | -1.5 | 1.07 | 0.14 | -0.96 | 0.59 | 1.72 | -0.01 | 5.43 | 25.9 | 3.79
COc1cccc(-n2ncc3c(N/N=C/c4ccc(S(C)(=O)=O)cc4)ncnc32)c1 | 4.43 | 14.7 | 37.4 | 13.7 | 52.5 | 20.1 | 60.8 | 0.78 | 0.51 | -0.15 | 1.01 | 1.8 | 4.11 | 2.57 | 0.23 | 0.1 | -1.03 | -0.14 | 0.05 | -1.65
C[C@@H](Oc1cc(-n2cnc3ccc(OC[C@@H](O)CO)cc32)sc1C(N)=O)c1ccccc1Cl | 2.08 | 6.98 | 39.1 | 15.7 | 55.8 | 24.2 | 68.3 | -0.01 | 0.92 | -2.71 | 2.24 | -0.89 | 7.31 | 1.25 | 1.44 | 0.04 | -1.83 | -1.68 | -1.71 | -1.62
